The sample as a whole holds a higher share of hits than the screen did.
NS1 inh: inhibitors of influenza NS1 protein function; AID 2326; Potency, µM (series often up to 46.1 µM); 270,000 compounds, 0.4% hits; note: actives are rising curves; nearly all actives have a fitted effect of over 50% in size
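In this qHTS, NS1 from influenza A is expressed in budding yeast, where it slows growth. Cells are switched from glucose to 2% galactose medium (pH 6.0, -URA), treated with compound, and growth recovery is read at OD600.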
Shiga inhibitor: blocks Shiga toxin action in Vero cells; inhibition, % at 38.7 µM; AID 2315; 290,000 compounds, 9.2% hits; Vero cells, Shiga toxin protein synthesis inhibition reporter; in the data active = inhibition mostly above about 28%, no sharp cut-off; inactive = mostly below about 43%
Tb PYK inh: blocks Trypanosoma brucei pyruvate kinase; Q57TT1; TbPYK enzyme, Kinase-Glo Plus ATP luminescence, 45 min; Potency, µM (highest dose often 76.8 µM), usual class: inhibitors; 410,000 compounds, 0.12% hits; AID 624173; active = well fitted curve in the direction sought with a large enough effect; inconclusive = small, poorly fitted or top-dose-only effect, or another doubt; inactive = no such curve, though single readings can be large; an effect the other way counts as inactive or inconclusive; note: nearly all actives have a fitted effect of over 50% in size
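TbPYK + substrate in 50 mM TEA pH 7.2, 100 mM KCl, 10 mM MgCl2, 0.05% BSA, 0.01% Tween-20; cpd pinned; ADP 130 uM final; 45 min RT; Kinase-Glo Plus 10 min; luminescence endpoint.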
SARS PLpro yeast: inhibitors of SARS-CoV papain-like protease in yeast; S. cerevisiae expressing SARS-CoV PLpro, growth rescue; Potency, µM (titrated, usually from 32.9 µM), hits mostly activators; 330,000 compounds, 0.19% hits; AID 485353; note: nearly all actives have a fitted effect of over 55% in size
LmPK inhibitor: blocks Leishmania mexicana pyruvate kinase activity; Q27686; purified LmPK, Kinase-Glo ATP luminescence, 1 h; Potency, µM (series often up to 57.5 µM), hits mostly inhibitors; 290,000 compounds, 0.37% hits; active = well fitted curve in the direction sought with a large enough effect; inconclusive = small, poorly fitted or top-dose-only effect, or another doubt; inactive = no such curve, though single readings can be large; an effect the other way counts as inactive or inconclusive
Target sequence (Q27686 whole entry, looked up): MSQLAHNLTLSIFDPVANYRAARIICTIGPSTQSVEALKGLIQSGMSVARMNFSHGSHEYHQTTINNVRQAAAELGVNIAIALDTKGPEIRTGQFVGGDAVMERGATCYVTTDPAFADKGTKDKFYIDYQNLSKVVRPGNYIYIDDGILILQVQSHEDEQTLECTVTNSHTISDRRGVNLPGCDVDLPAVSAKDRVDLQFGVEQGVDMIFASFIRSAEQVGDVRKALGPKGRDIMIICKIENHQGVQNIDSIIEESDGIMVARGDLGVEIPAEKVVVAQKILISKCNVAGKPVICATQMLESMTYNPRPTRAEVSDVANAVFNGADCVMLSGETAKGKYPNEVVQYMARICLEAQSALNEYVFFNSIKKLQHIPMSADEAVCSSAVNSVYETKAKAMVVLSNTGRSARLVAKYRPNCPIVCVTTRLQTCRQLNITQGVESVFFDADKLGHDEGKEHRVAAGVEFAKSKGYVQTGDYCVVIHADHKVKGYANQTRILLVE
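Purified LmPK (0.1 nM) with 0.5 mM PEP and 0.1 mM ADP in imidazole buffer pH 7.2 with MgCl2/KCl, 1 h at room temperature. ATP formed was read by luciferase luminescence and normalized to no-enzyme and uninhibited controls.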
Cycloheximide cs: affects cycloheximide protein synthesis inhibition readout, counter-screen. cell reporter, cycloheximide protein synthesis inhibition counterscreen. max response, %. 300,000 compounds, 12% hits; in the data active = max response mostly above about 13%, no sharp cut-off; inactive = mostly below about 14%; note: read at 38.3 µM for the half of the compounds with a filed dose
Hits are given with their value; – = inactive; ? = inconclusive; · = no result given; ! = not confirmed by another sample. Unless noted, calls come from the whole dose curve.

SMILES	NS1 inh	Shiga inhibitor	Tb PYK inh	SARS PLpro yeast	LmPK inhibitor	Cycloheximide cs
COc1ccc(CNc2ccccn2)c(O)c1	–	48	–	–	–	20
COc1ccccc1CCNC(=O)c1ccoc1C	–	–	–	–	–	19.3
CN(Cc1nc(C(c2ccccc2)c2ccccc2)no1)CC1COCCO1 (configuration not stated)	–	–	–	–	14.1µM	14.5
O=C(O)CCSCc1ccc(I)cc1	–	·	·	·	·	·
O=C(NCCc1ccccc1)c1c(F)c(F)c(F)c(F)c1F	–	32.5	–	–	–	–
Cc1ccc(O)c(C(=O)CC(=O)c2ccc(C(C)(C)C)cc2)c1	–	·	–	–	–	23
Cc1cc(C)cc(-n2ccnc2SCC(=O)O)c1	–	–	–	–	–	–
COc1ccc(CC(=O)NNc2ncnc3c2cnn3-c2ccc(C)cc2)cc1	–	–	–	–	–	–
Clc1cccc(CSc2nc3ccncc3[nH]2)c1	–	–	–	–	–	–
COC(=O)C1(C)COP(=O)(NC23CC4CC(CC(C4)C2)C3)OC1 (configuration not stated)	·	·	–	·	·	·
COc1cccc(CN2CCCN(CC(=O)Nc3ccc4c(c3)OCCO4)S2(=O)=O)c1	·	·	–	·	·	·
O=C(Nc1ccc2c(c1)OCO2)c1cccc(S(=O)(=O)N2CCCC2)c1	–	41	–	–	–	24
O=C(NCCc1ccc(Cl)cc1)c1ccc2nc(Cc3ccccc3)oc2c1	·	·	–	·	·	·
CNC(=O)CSc1nnc(-c2cccc(S(=O)(=O)N3CCOCC3)c2)n1-c1ccc(F)cc1	–	–	–	–	–	–
COc1ccccc1CNC(=O)c1cccs1	–	–	–	·	–	–
CC(=O)Nc1sc(N/N=C\c2ccc(O)cc2)nc1-c1cccs1	–	68	–	–	–	27
Cc1nnc(SCC(=O)Nc2cccc(S(=O)(=O)N(C)c3ccccc3)c2)s1	–	–	–	–	–	38
c1ccc2c(-c3cc(NCc4ccncc4)n4nccc4n3)cccc2c1	·	·	–	·	·	·
Cc1sc(NC(=O)c2ccccc2F)c(CN2CCCCC2C)c1C (configuration not stated)	–	61	–	–	–	71
Cc1ccc(-c2cc(-c3ccc(F)cc3)c(C#N)c(N)n2)o1	–	–	?	–	–	–
CCn1c(=N)n(CC(=O)c2cccc([N+](=O)[O-])c2)c2ccccc21	–	80.8	–	–	–	37.5
CCc1ccc(-c2nc(CCl)cs2)cc1	–	90	–	–	?	37
Cc1ccccc1CNC(=O)c1ccc(Cn2c(SCc3cccc(F)c3)nc3cccnc32)cc1	·	·	–	·	·	·
COc1cc(/C=N/OCC(=O)NC2CCCCC2)ccc1OCc1ccccc1	–	152	–	–	–	55
C(=NOCc1ccccc1)c1ccncc1	·	·	–	·	·	·
SMILES	NS1 inh	Shiga inhibitor	Tb PYK inh	SARS PLpro yeast	LmPK inhibitor	Cycloheximide cs
Cc1ccc(NC(=O)c2cnn(-c3ccccc3)c2C)cc1	–	·	–	–	–	32.5
COc1ccc(-c2noc(N3CCC(C(=O)N(C)c4ccccc4)CC3)n2)cc1	–	–	–	–	–	8.2
O=C(C=Cc1cccc(Cl)c1)c1ccccc1	·	·	–	·	·	·
CCC1Cc2[nH][nH]c(=O)c2C(CC)O1 (configuration not stated)	·	·	–	·	·	·
Cc1nc(-c2ccc(F)cc2)c(CC(=O)N(C)CC(=O)Nc2cccc(F)c2)s1	·	·	–	·	·	·
O=C(Cc1coc2cc(O)ccc12)N1CCN(S(=O)(=O)c2ccc(Br)cc2)CC1	·	·	–	·	·	·
Cn1c(C(=O)NCc2ccc(F)cc2)cc2c(=O)n(C)c3ccccc3c21	·	·	–	·	·	·
O=C(O)c1ccc(COc2ccc3c(c2)CCC3)cc1	–	54	–	–	–	25
COc1ccc(OC(F)(F)F)cc1CC1(C)C(=O)Nc2c(Cl)ccc(Cl)c21 (configuration not stated)	·	·	–	·	·	·
N#Cc1c(NC(=O)COC(=O)c2ccc(O)cc2O)sc2c1CCC2	·	·	–	–	·	·
Cc1cs/c(=N\N=C\c2ccccc2)n1Cc1ccco1	–	–	–	–	–	23
Cc1nc(C)c(-c2ccc(SCC(=O)Nc3ccccc3F)nn2)s1	·	·	–	·	·	·
CCS(=O)(=O)c1ccc(C=NNc2nc3ccccc3o2)cc1	·	·	–	·	·	·
Cc1c(Cl)cccc1N=C1NC(=O)CS1	·	·	–	·	·	·
CC(C)N1CC(O)=C(c2nc3ccccc3[nH]2)C1=N	–	76.8	–	–	–	52.4
COCc1c(C(=O)N2CCN(CCOc3ccccc3)CC2)oc2ccccc12	·	·	–	–	·	·
CC(=O)N1C[C@H]2CON(C)[C@H]2C[C@H]1c1ccccc1	·	·	–	·	·	·
OCC1CCCN(C(=S)NCCc2ccccc2)C1 (configuration not stated)	?	–	–	–	–	33
CCCOc1ccc(C(=O)Nc2ccc(S(=O)(=O)Nc3onc(C)c3C)cc2)cc1	·	–	–	–	–	–
O=C(CSc1nc2ccc(Cl)cc2[nH]1)c1cccs1	–	122.4	–	–	–	57.8
O=C(/C=C/NNC(=O)c1ccc(Cl)cc1)c1ccccc1	·	47	–	–	–	31
Clc1ccc(/C=N/Nc2nnc(Cl)c3ccccc23)cc1	–	55	–	–	–	18
COc1ccc(C(=O)Nc2nc3ccccc3[nH]2)cc1S(=O)(=O)N1CCCC1	–	75	–	–	–	19
C/C(=N/NC(=O)Cc1ccccc1)c1ccc(C)s1	–	–	–	–	–	25.4
Cc1c(/C=C/C(=O)c2cccs2)cnn1C	–	96	?	–	–	33
SMILES	NS1 inh	Shiga inhibitor	Tb PYK inh	SARS PLpro yeast	LmPK inhibitor	Cycloheximide cs
COc1ccc(CNC(=O)CN(c2cc(C(F)(F)F)ccc2Cl)S(C)(=O)=O)cc1	·	·	–	·	·	·
COc1cc(NC(=O)Cn2nc(C(F)(F)F)c3c2CCCC3)c(OC)cc1Cl	·	·	–	·	·	·
COc1cc(-n2c(C)nc3cc(C(=O)O)ccc32)cc(OC)c1OC	·	–	–	–	–	–
N/C(Cc1cccs1)=N\OC(=O)COc1ccc(Cl)cc1Cl	–	127	–	–	–	59
COc1cc(OC)c(OC)cc1C=Cc1ccc2ccccc2n1	·	·	–	·	·	·
Cc1cc2occ(CC(=O)N(C)CC(=O)Nc3cccc(F)c3)c2cc1C	–	–	–	·	–	–
Cc1cccc(NC(=O)CCCC(=O)OC(C)C(=O)c2ccccc2)c1 (configuration not stated)	–	–	–	–	–	–
CCCc1cc(=O)[nH]c(SCC(=O)Nc2cccc(S(=O)(=O)N3CCCCC3)c2)n1	·	·	–	–	·	·
COc1ccc(C2/C=C\CN(S(=O)(=O)c3ccc(-c4ccccc4)cc3)CC(=O)N2Cc2ccc(F)cc2)cc1 (configuration not stated)	–	68.1!	–	–	–	–
COc1cccc(CNC(=O)Cn2cccc2C(=O)c2ccccc2)c1	·	·	–	·	·	·
CC(=O)Nc1ccc(SCC(=O)c2cc(C)n(-c3ccccc3F)c2C)cc1	–	125.4	–	–	–	73.9
COc1ccc(CNC(=O)c2ccc3c(c2)N(Cc2ccccc2)CCS3)cc1	·	·	–	·	·	·
CCOc1ccc2[nH]c(=O)c(C(c3nnnn3Cc3ccco3)N3CCN(C)CC3)cc2c1 (configuration not stated)	–	96.2	–	–	–	29.5

Screens (PubChem BioAssay)
